From PubChem BioAssay (NCI) come the findings set out here.

About 83,000 compounds went through this panel and 20% of them were active in at least one assay; those are over-represented in the sample as a whole.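 Compound tested at a single concentration for 48 hours in 96-well plates; a percent growth value below 10 was scored as active.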 Activity calls are given as the source filed them.

This experiment concerns NCI-H322M lung. As to the kind of experiment: NCI-60 one-dose screen, 48 h (100 = growth as untreated, 0 = no growth, -100 = all killed). The following applies: 10 µM.
For the molecule `COc1cccc(-c2ccc(/C=N/NC(=O)c3[nH]c4ccc(Br)cc4c3-c3ccccc3)o2)c1`, the growth was 45.7% (inactive).

Consider `COc1ccc2nc(Cl)c(-c3cc(-c4ccccc4)nc(=O)[nH]3)cc2c1`, for which the growth is 78.1% (inactive).

For `COc1cc2c(c(OC)c1OC)C(=O)CC(c1cccc(NC(=O)c3cccc(N)c3)c1)O2` (stereo not drawn), the growth was 91% (inactive).

On to `COc1ccc(-c2nc(S(=O)(=O)c3ccccc3)c(S(C)(=O)=O)o2)cc1`, for which the growth was 101% (inactive).

Consider `CN1CCN(c2ccc(C(=O)/C=C/c3ccc(C#N)cc3)cc2)CC1`, for which the growth is 94.2% (inactive).

For the molecule `O=C(NO)c1ccc(Cn2ccc3c(NCc4ccccc4)ncnc32)cc1`, the growth is 30.2% (inactive).

For `O=C(O)CCCCCCCCCCN1C(=O)/C(=C/c2cnc(-c3ccccc3)s2)SC1=S`, the growth was 80.6% (inactive).

Consider `Cc1cc(=O)oc2cc(OCCCCOc3ccc(/C=C/C(=O)Nc4ccccc4[N+](=O)[O-])cc3)ccc12`, for which the growth is 99.6% (inactive).

On to `CCOC(=O)CNC(=O)CN(Cc1ccccc1)C(=O)[C@@]1(C)CCC[C@]2(C)[C@H]3CC4C(C(C)C)=C[C@]3(CC[C@H]21)[C@@H]1C(=O)CCC(=O)[C@H]41`, for which the growth was 86.5% (inactive).

In the case of `Cc1ccc(-c2cc(-c3cc4ccccc4nc3Cl)[nH]c(=O)n2)cc1`, the growth was 32.1% (inactive).

For `COc1ccc2cc([C@H](C)C(=O)NCc3ccccc3)ccc2c1`, the growth is 49.7% (inactive).

As to `COc1cc(Cn2c(C(F)(F)F)cc3c(Cl)ncnc32)ccn1`, the growth is -73.3% (active).

For `CN(C)c1cccc2c(S(=O)(=O)Nc3cccc(-c4csc(NC(=O)CCCCCN5CCN(c6cc7c(cc6F)C(=O)N(C6CCC(=O)NC6=O)C7=O)CC5)n4)c3)cccc12` (stereo not drawn), the growth is 106% (inactive).
